Results from PubChem BioAssay (NCI).
Compounds without any hit were thinned out: in the full panel of roughly 83,000, 20% have a hit.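 Single-dose data. Exposure time 48 hours. Values below 10 considered active.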 Calls of active or inactive are those of the source.

Key:
Test in all cases: NCI-60 one-dose screen, 48 h (100 = growth as untreated, 0 = no growth, -100 = all killed)
Conditions in all cases: 10 µM unless noted
SR leukemia = test system: SR leukemia
RPMI-8226 leukemia = test system: RPMI-8226 leukemia
OVCAR-8 ovarian = test system: OVCAR-8 ovarian
OVCAR-5 ovarian = test system: OVCAR-5 ovarian
OVCAR-4 ovarian = test system: OVCAR-4 ovarian
SK-OV-3 ovarian = test system: SK-OV-3 ovarian
IGROV1 ovarian = test system: IGROV1 ovarian
OVCAR-3 ovarian = test system: OVCAR-3 ovarian
HS 578T breast = test system: HS 578T breast
NCI/ADR-RES ovarian = test system: NCI/ADR-RES ovarian
T-47D breast = test system: T-47D breast
BT-549 breast = test system: BT-549 breast
MDA-MB-435 melanoma = test system: MDA-MB-435 melanoma
SW-620 colon = test system: SW-620 colon
MCF7 breast = test system: MCF7 breast
HCT-116 colon = test system: HCT-116 colon
HCC-2998 colon = test system: HCC-2998 colon
KM12 colon = test system: KM12 colon

Measured: growth

COc1ccc(C2=CN3CC=CC3CC2=O)cc1 (stereo not drawn)
inactive: SR leukemia 94.4% | RPMI-8226 leukemia 104% | OVCAR-8 ovarian 103% | OVCAR-5 ovarian 110% | OVCAR-4 ovarian 98.9% | SK-OV-3 ovarian 102% | IGROV1 ovarian 104% | OVCAR-3 ovarian 102% | HS 578T breast 104% | NCI/ADR-RES ovarian 103% | T-47D breast 75.3% | BT-549 breast 105% | MDA-MB-435 melanoma 96.9% | SW-620 colon 105% | MCF7 breast 93.4% | HCT-116 colon 90.3% | HCC-2998 colon 91% | KM12 colon 101%

CCCCNC(=O)c1cc([N+](=O)[O-])cc(C2CCCCC2)c1O
inactive: SR leukemia 84.1% | RPMI-8226 leukemia 17% | OVCAR-8 ovarian 43.9% | OVCAR-5 ovarian 78.6% | OVCAR-4 ovarian 14.3% | SK-OV-3 ovarian 40.3% | IGROV1 ovarian 43.2% | OVCAR-3 ovarian 23.1% | HS 578T breast 48.3% | NCI/ADR-RES ovarian 49.6% | T-47D breast 12% | BT-549 breast 36.5% | MDA-MB-435 melanoma 33.3% | SW-620 colon 68.6% | MCF7 breast 39.3% | HCT-116 colon 27.8% | HCC-2998 colon 25% | KM12 colon 39.5%

CNC(=O)c1cc(Oc2cccc3nc(NC(=O)Nc4cc(C(F)(F)F)ccc4Cl)ccc23)ccn1
inactive: SR leukemia 48.2% | RPMI-8226 leukemia 78.8% | OVCAR-8 ovarian 78% | OVCAR-5 ovarian 98.7% | SK-OV-3 ovarian 115% | IGROV1 ovarian 108% | OVCAR-3 ovarian 95.4% | HS 578T breast 76.4% | NCI/ADR-RES ovarian 93.8% | T-47D breast 78.1% | BT-549 breast 85% | MDA-MB-435 melanoma 74.1% | SW-620 colon 112% | MCF7 breast 85% | HCT-116 colon 60.1% | HCC-2998 colon 115% | KM12 colon 96.7%
active: OVCAR-4 ovarian -10.5%

O=C(CCSc1nnc2n(Cc3ccccc3)c(=O)c3c4c(sc3n12)CCCC4)N1CCN(c2ccccc2)CC1
inactive: SR leukemia 121% | RPMI-8226 leukemia 112% | OVCAR-8 ovarian 110% | OVCAR-5 ovarian 91.7% | OVCAR-4 ovarian 115% | SK-OV-3 ovarian 108% | IGROV1 ovarian 103% | OVCAR-3 ovarian 95.9% | HS 578T breast 108% | NCI/ADR-RES ovarian 96.1% | T-47D breast 101% | BT-549 breast 99.5% | MDA-MB-435 melanoma 91.2% | SW-620 colon 101% | MCF7 breast 98.4% | HCT-116 colon 100% | HCC-2998 colon 96.5% | KM12 colon 92.9%

O=C1Nc2ccccc2C1(c1c[nH]c2ccccc12)c1c[nH]c2ccccc12
active: OVCAR-8 ovarian -9.32% | OVCAR-4 ovarian -25.2% | IGROV1 ovarian 8.3% | OVCAR-3 ovarian -47.2% | HS 578T breast -17.9% | T-47D breast -21.2% | BT-549 breast -17.7% | MCF7 breast -1.78%
inactive: SR leukemia 77.1% | RPMI-8226 leukemia 77.5% | OVCAR-5 ovarian 65.4% | SK-OV-3 ovarian 72.8% | NCI/ADR-RES ovarian 27.1% | MDA-MB-435 melanoma 85% | SW-620 colon 77% | HCT-116 colon 36.6% | HCC-2998 colon 26.4% | KM12 colon 11.9%

N=c1c(S(=O)(=O)c2ccccc2)cc2c(=O)n3ccccc3nc2n1CC1CCCO1 (stereo not drawn)
inactive: SR leukemia 106% | RPMI-8226 leukemia 109% | OVCAR-8 ovarian 116% | OVCAR-5 ovarian 89.8% | OVCAR-4 ovarian 99.9% | SK-OV-3 ovarian 99.3% | IGROV1 ovarian 102% | OVCAR-3 ovarian 108% | HS 578T breast 104% | NCI/ADR-RES ovarian 98.7% | T-47D breast 104% | BT-549 breast 101% | MDA-MB-435 melanoma 109% | SW-620 colon 96.1% | MCF7 breast 106% | HCT-116 colon 105% | HCC-2998 colon 105% | KM12 colon 108%

CCOc1cccc(/C=N/NC(=O)c2cccc(Nc3ccnc(C(F)(F)F)c3)c2)c1O
inactive: SR leukemia 41.4% | RPMI-8226 leukemia 27.3% | OVCAR-8 ovarian 24.4% | OVCAR-5 ovarian 40.9% | OVCAR-4 ovarian 39.1% | SK-OV-3 ovarian 30.2% | IGROV1 ovarian 24.2% | OVCAR-3 ovarian 43.2% | HS 578T breast 43.7% | NCI/ADR-RES ovarian 37.6% | T-47D breast 27.6% | BT-549 breast 48.5% | MDA-MB-435 melanoma 34.4% | SW-620 colon 36.6% | MCF7 breast 17.4% | HCT-116 colon 13% | HCC-2998 colon 43.5% | KM12 colon 38.9%

Cc1ccc(-c2nc(SCc3nc4cc(Cl)c(Cl)cc4[nH]3)[nH]c(=O)c2C#N)cc1
inactive: SR leukemia 96.7% | RPMI-8226 leukemia 115% | OVCAR-8 ovarian 98.2% | OVCAR-5 ovarian 101% | OVCAR-4 ovarian 105% | SK-OV-3 ovarian 96.2% | IGROV1 ovarian 99.6% | OVCAR-3 ovarian 99.9% | HS 578T breast 102% | NCI/ADR-RES ovarian 111% | T-47D breast 85.4% | BT-549 breast 92.5% | MDA-MB-435 melanoma 105% | SW-620 colon 109% | MCF7 breast 101% | HCT-116 colon 93.1% | HCC-2998 colon 110% | KM12 colon 96.6%

O=C(NNc1cnccn1)c1nc2cc(F)ccc2n2cccc12
active: SR leukemia 3.73% | OVCAR-4 ovarian -9.11% | IGROV1 ovarian 9.25% | OVCAR-3 ovarian 3.83% | NCI/ADR-RES ovarian 0.226% | MCF7 breast 5.93% | HCT-116 colon 5.5%
inactive: RPMI-8226 leukemia 12% | OVCAR-8 ovarian 15.7% | OVCAR-5 ovarian 31.2% | SK-OV-3 ovarian 18.4% | HS 578T breast 60.6% | T-47D breast 20% | BT-549 breast 32% | MDA-MB-435 melanoma 24.5% | SW-620 colon 19.6% | HCC-2998 colon 35.7% | KM12 colon 18.5%

C=CCN1C(=O)c2cccc3c(N4CCOCC4)ccc(c23)C1=O
active: SR leukemia -9.38% | RPMI-8226 leukemia -25.8% | IGROV1 ovarian -14.5% | OVCAR-3 ovarian -66.4% | HS 578T breast 4.58% | NCI/ADR-RES ovarian 6.06% | T-47D breast -2.1% | BT-549 breast -47.8% | MDA-MB-435 melanoma 0.357% | SW-620 colon 7.24% | MCF7 breast -0.408% | HCT-116 colon -25.4% | HCC-2998 colon -34% | KM12 colon -56.4%
inactive: OVCAR-8 ovarian 20.7% | OVCAR-5 ovarian 21.4% | OVCAR-4 ovarian 14.4% | SK-OV-3 ovarian 13.9%

CC1(C)C(N)=Nc2cc(OCCCN3Cc4ccccc4C3)c(OCC3CC3)cc21
inactive: SR leukemia 32.4% | RPMI-8226 leukemia 44.3% | OVCAR-8 ovarian 76.8% | OVCAR-5 ovarian 83.2% | OVCAR-4 ovarian 91.4% | SK-OV-3 ovarian 75% | IGROV1 ovarian 80.2% | OVCAR-3 ovarian 80.6% | HS 578T breast 71.7% | NCI/ADR-RES ovarian 92.9% | T-47D breast 45.8% | BT-549 breast 76.5% | MDA-MB-435 melanoma 66.6% | SW-620 colon 87.8% | MCF7 breast 50.4% | HCT-116 colon 49.2% | HCC-2998 colon 11.9% | KM12 colon 84.2%

CN1C(=O)/C(=C2\SC(=Nc3ccccc3)N(Nc3ccccc3)C2=O)c2ccccc21
inactive: SR leukemia 117% | RPMI-8226 leukemia 106% | OVCAR-8 ovarian 102% | OVCAR-5 ovarian 104% | OVCAR-4 ovarian 111% | SK-OV-3 ovarian 98% | IGROV1 ovarian 79.5% | OVCAR-3 ovarian 110% | HS 578T breast 107% | NCI/ADR-RES ovarian 102% | T-47D breast 82.2% | BT-549 breast 109% | MDA-MB-435 melanoma 106% | SW-620 colon 98.3% | MCF7 breast 86.2% | HCT-116 colon 104% | HCC-2998 colon 113% | KM12 colon 103%

O=C(CSc1nnc(-c2cc(-c3ccccc3)nc3ccccc23)n1-c1ccccc1)Nc1ccc(C(=O)/C=C/c2ccc(Cl)cc2)cc1
inactive: SR leukemia 80.2% | RPMI-8226 leukemia 66.6% | OVCAR-8 ovarian 93.1% | OVCAR-5 ovarian 90.1% | OVCAR-4 ovarian 91.6% | SK-OV-3 ovarian 94.2% | IGROV1 ovarian 108% | OVCAR-3 ovarian 97.2% | HS 578T breast 89.1% | NCI/ADR-RES ovarian 95.3% | T-47D breast 73.8% | BT-549 breast 92.4% | MDA-MB-435 melanoma 96.5% | SW-620 colon 93.3% | MCF7 breast 78.5% | HCT-116 colon 86.5% | HCC-2998 colon 100% | KM12 colon 75.4%

O=S(=O)(Oc1ccc(Br)cc1)c1ccc(Cl)cc1
inactive: SR leukemia 98.3% | RPMI-8226 leukemia 99.7% | OVCAR-8 ovarian 106% | OVCAR-5 ovarian 92.5% | OVCAR-4 ovarian 98.9% | SK-OV-3 ovarian 108% | IGROV1 ovarian 98.8% | OVCAR-3 ovarian 98.3% | HS 578T breast 104% | NCI/ADR-RES ovarian 96.2% | T-47D breast 88.5% | BT-549 breast 99.8% | MDA-MB-435 melanoma 104% | SW-620 colon 102% | MCF7 breast 91.7% | HCT-116 colon 98.6% | HCC-2998 colon 83.2% | KM12 colon 99.3%

N#Cc1c(-c2ccccc2)nc(SCc2nnc(-c3ccc(Cl)cc3)o2)[nH]c1=O
inactive: SR leukemia 105% | RPMI-8226 leukemia 95.6% | OVCAR-8 ovarian 93.6% | OVCAR-5 ovarian 114% | OVCAR-4 ovarian 106% | SK-OV-3 ovarian 55.4% | IGROV1 ovarian 103% | OVCAR-3 ovarian 103% | HS 578T breast 93.8% | NCI/ADR-RES ovarian 93.3% | T-47D breast 53.8% | BT-549 breast 76.3% | MDA-MB-435 melanoma 109% | SW-620 colon 100% | MCF7 breast 91.3% | HCT-116 colon 83.9% | HCC-2998 colon 103% | KM12 colon 102%

CS(=O)(=O)c1nnc(-c2ccccc2)s1
inactive: SR leukemia 40.3% | RPMI-8226 leukemia 99.5% | OVCAR-8 ovarian 97.4% | OVCAR-5 ovarian 99.3% | OVCAR-4 ovarian 99.5% | SK-OV-3 ovarian 98.8% | IGROV1 ovarian 103% | OVCAR-3 ovarian 99.3% | HS 578T breast 108% | NCI/ADR-RES ovarian 104% | T-47D breast 44.4% | BT-549 breast 105% | MDA-MB-435 melanoma 96.5% | SW-620 colon 84.8% | MCF7 breast 77.8% | HCT-116 colon 45.1% | HCC-2998 colon 103% | KM12 colon 92.7%
